60 compounds from PubChem BioAssay AID1259313 (Sanford-Burnham Center for Chemical Genomics, 2017) can be followed below.

Molecules are shown by their SMILES. Hit rate of the full screen: of about 340,000 compounds, about 8,500 (2.5%) were called active. The sample as a whole holds a higher share of actives than the screen did. A number with no mark means an inactive call.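 The calls were made as follows: active = melting temperature shift of at least 10% of the positive control shift, at one fixed dose; inactive = the rest.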

The test system of the experiment is Glutamate receptor ionotropic, NMDA 3A (GRIN3A) ligand-binding domain. Put plainly: binders of NR3A ligand-binding domain, primary screen, biophysical, differential scanning fluorimetry, uHTS (AID 1259313). Conditions: NR3A LBD differential scanning fluorimetry, at 25 µM, active compounds read high, 0% = protein alone, 100% = glycine-bound protein. Background: Differential scanning fluorimetry follows unfolding on heating by fluorescence.
`Cc1ccc(OC(=O)CCC(=O)Nc2ccc(Br)cc2)cc1`: the Tm shift relative to glycine control was 0.17%.

As to `C#CCOCCOCCOCCNc1nc(N2CCN(C(=O)CCCCCCCCCCNC(=O)[C@H](CCCCN)n3cc(C)nn3)CC2)nc(N2CCN(C(=O)CCCCCCCCCCNC(=O)[C@H](CO)n3cc(CCCSC)nn3)CC2)n1`, the Tm shift relative to glycine control is 24.7% (active).

Regarding `Cc1ccc(NC(=O)NC(=O)c2ccccc2)cc1F`, the Tm shift relative to glycine control was -0.73%.

For `CC(C)Oc1ccc(/C=N/NC(=O)c2nnn(-c3nonc3N)c2CN(C)C2CCCCC2)cc1`, the Tm shift relative to glycine control was 2.01%.

On to `Cc1ccc2nsnc2c1NC(=O)c1ccccc1[N+](=O)[O-]`, for which the Tm shift relative to glycine control is -9.29%.

With `O=C(Nc1ccc2c(c1)CCC2)c1cccc(S(=O)(=O)Nc2ccccc2Cl)c1`, the Tm shift relative to glycine control was 14.9% (active).

As for `O=C(CCC(=O)Nc1ccccc1)N/N=C/c1ccccc1F`, the Tm shift relative to glycine control is 0.57%.

As to `O=C(Nc1ccc(OC(F)(F)F)cc1)c1ccc2c(c1)no[n+]2[O-]`, the Tm shift relative to glycine control was -3.76%.

With `Cc1ccc2[nH]cc(CCCN3C(=O)c4ccccc4C3=O)c2c1`, the Tm shift relative to glycine control is -9.79%.

With `COc1ccc(C2c3[nH]c4ccccc4c3C[C@H]3C(=O)N(CC(C)C)CC(=O)N23)c(OC)c1` (stereo not given in full), the Tm shift relative to glycine control is -1.75%.

Turning to `Cc1ccc(-n2nc3cc(C)c(NC(=O)c4cccnc4)cc3n2)cc1`, the Tm shift relative to glycine control is -2.09%.

As to `COC(=O)C(NS(=O)(=O)c1ccc(F)cc1)c1ccccc1` (stereo not given), the Tm shift relative to glycine control is 0%.

On to `O=C1OCCN1C(=O)[C@H]1[C@H](c2ccccc2)C(c2ccc(F)cc2)=NN1c1ccccc1`, for which the Tm shift relative to glycine control was -6.51%.

Turning to `Cc1ccc(S(=O)(=O)N2CCN(CC(=O)N/N=C/c3cc([N+](=O)[O-])ccc3Cl)CC2)cc1`, the Tm shift relative to glycine control is 19.9% (active).

Regarding `COc1ccc(-c2cc(C(=O)n3cnc4ccccc43)c3ccccc3n2)cc1`, the Tm shift relative to glycine control was -1.16%.

For `O=C(CCC(=O)N/N=C/c1ccc(Br)o1)N/N=C/c1ccc(Br)o1`, the Tm shift relative to glycine control is -0.2%.

In the case of `CCS(=O)(=O)Nc1cccc(-c2cc(-c3ccccc3)c3cc(C)ccc3n2)c1`, the Tm shift relative to glycine control was 10.6% (active).

For the compound `O=C(Nc1nnc(SCc2ccccc2Cl)s1)c1cccc([N+](=O)[O-])c1`, the Tm shift relative to glycine control was -14.6%.

Consider `CC(C)Cn1c(N)c(C(=O)NCc2cccs2)c2nc3ccccc3nc21`, for which the Tm shift relative to glycine control was 19.1% (active).

With `CC(C)(C)c1cc2cccnc2n1Cc1ccccc1`, the Tm shift relative to glycine control is -1.7%.

`Cc1csc2nc(O)c(C(=O)NCCN3CCOCC3)c(=O)n12`: the Tm shift relative to glycine control was 1.24%.

Turning to `CC(NC(=O)Nc1ccccc1)c1ccccc1` (stereo not given), the Tm shift relative to glycine control is -5.71%.

On to `COCC(C)NC(=O)CSc1nc2nn(-c3ccccc3)c(=O)c-2c2n1CCCCC2` (stereo not given), for which the Tm shift relative to glycine control was -0.39%.

Consider `CCCOn1c(-n2nc(C)cc2C)nc2ccccc2c1=O`, for which the Tm shift relative to glycine control is 1.18%.

`CCN1C(=O)[C@H]2[C@@H](c3ccc(SC4CCCCC4)c(OC)c3)N[C@@](Cc3ccccc3)(C(=O)OC)[C@H]2C1=O`: the Tm shift relative to glycine control is 15.5% (active).

On to `COc1ccc(NS(=O)(=O)c2ccc(NC(=S)NC(=O)/C=C/c3ccc(C)cc3)cc2)nn1`, for which the Tm shift relative to glycine control is -7.2%.

As for `C=CCC1(CC=C)CCCN1C(=O)c1cc(COc2ccc(-n3cncn3)cc2)on1`, the Tm shift relative to glycine control was 1.48%.

Take `CC(C)N(c1ccccc1)c1ncnc(NCCC(=O)O)c1[N+](=O)[O-]`: the Tm shift relative to glycine control was -4.26%.

For the compound `O=C1CC(NNc2ccccc2)C(=O)N1c1cccc(Cl)c1` (stereo not given), the Tm shift relative to glycine control was -0.68%.

Turning to `O=C(COc1ccccc1)Nc1ccc(F)cc1`, the Tm shift relative to glycine control was -8.63%.

Consider `Cc1noc(C)c1CSCC(=O)Nc1nc2ccc(Oc3ccccc3)cc2s1`, for which the Tm shift relative to glycine control was 0.97%.

`Oc1ccc(-c2nncn2-c2ccccc2)cc1`: the Tm shift relative to glycine control was -3.14%.

Consider `COc1ccc(-c2ccc3nnc(SCC(=O)Nc4ccc(NC(C)=O)cc4)n3n2)cc1`, for which the Tm shift relative to glycine control was -5.8%.

Turning to `Oc1ccc(-c2nc3ccccc3nc2-c2ccc(O)cc2O)c(O)c1`, the Tm shift relative to glycine control was -6.22%.

For `Cc1nc(NC(=O)c2ccc3c(c2)OCCO3)ccc1Br`, the Tm shift relative to glycine control was 11.1% (active).

In the case of `O=C(NCc1cccnc1)C(=O)Nc1nc(-c2ccccc2)cs1`, the Tm shift relative to glycine control is -0.2%.

Consider `Cc1ccc(OCC(=O)Nc2ccc(NC(=O)c3cccs3)cc2)c(C)c1`, for which the Tm shift relative to glycine control is 0.85%.

Regarding `Cc1ccc(-c2cn(S(=O)(=O)c3cccc([N+](=O)[O-])c3)nc2N)cc1`, the Tm shift relative to glycine control is 23.9% (active).

For the compound `COc1ccc(S(=O)(=O)N2CCOCC2)cc1NC(=O)CSc1nnc(NC2CC2)s1`, the Tm shift relative to glycine control is 1.84%.

Regarding `Cc1ccc(-n2ncc3c(N4CCN(c5ccc(F)cc5)CC4)ncnc32)c(C)c1`, the Tm shift relative to glycine control was 10.6% (active).

`CN(C)S(=O)(=O)c1ccc(C(=O)NCC2(N3CCOCC3)CCCCC2)cc1`: the Tm shift relative to glycine control was -0.34%.

With `CCCOC(=O)c1ccc(N2C(=O)c3ccccc3C2=O)cc1`, the Tm shift relative to glycine control is -1.6%.

`COc1ccccc1S(=O)(=O)c1c(C)cc(C)[nH]c1=O`: the Tm shift relative to glycine control was -0.69%.

On to `COc1ccc(N2CCN(C(=S)Nc3ccc(S(N)(=O)=O)cc3)CC2)cc1`, for which the Tm shift relative to glycine control is 1.93%.

As for `NC(=O)C[n+]1cccc(C(N)=O)c1`, the Tm shift relative to glycine control was -0.09%.

On to `CCOc1ccc(NC(=O)c2ccc(NC(=O)CN3C(=O)C(=O)N(CC(C)C)C3=O)cc2)cc1`, for which the Tm shift relative to glycine control is 28.5% (active).

On to `O=C(COC(=O)c1ccccc1)Nc1ccccc1Sc1ccccc1`, for which the Tm shift relative to glycine control was 5.64%.

Take `CC(C)(C)n1ncc2c(=O)n(Cc3c(Cl)cccc3Br)cnc21`: the Tm shift relative to glycine control was -3.98%.

`C/C(=N/NC(=O)C1COc2ccccc2O1)c1ccco1` (stereo not given): the Tm shift relative to glycine control is 0.45%.

As for `NS(=O)(=O)c1ccc(NC(=O)/C=C/c2ccccc2Cl)cc1`, the Tm shift relative to glycine control was 22.5% (active).

As for `COc1ccc(NC(=O)Nc2ccc3nsnc3c2)cc1`, the Tm shift relative to glycine control was 33.6% (active).

Consider `CN1CCN(C(=O)c2ccc(-c3ccc(Br)cc3)o2)CC1`, for which the Tm shift relative to glycine control was 1.11%.

As to `CN(C)Cc1c(O)ccc2occ(C(O)c3ccccc3)c12` (stereo not given), the Tm shift relative to glycine control was -0.8%.

Consider `CCOc1ccccc1-c1cc(C(=O)N/N=C(\C)c2cccnc2)c2ccccc2n1`, for which the Tm shift relative to glycine control was -0.86%.

On to `Clc1cccc(N=C2NN=C(c3ccc4c(c3)OCCO4)CS2)c1`, for which the Tm shift relative to glycine control was 12.7% (active).

For `Cc1cccc(C(=O)Nc2nnc(Cc3c[nH]c4ccccc34)s2)c1`, the Tm shift relative to glycine control was -7.42%.

`CCCCOP(=O)(c1ccc(N(C)C)cc1)C(O)c1cc(OC)ccc1OC` (stereo not given): the Tm shift relative to glycine control was -0.74%.

Turning to `C/C(N)=C(/C#N)C(=O)COC(=O)CNS(=O)(=O)c1ccc(C)cc1`, the Tm shift relative to glycine control was -0.65%.

Consider `COc1ccc(S(=O)(=O)N/N=C\c2ccc(OC)c(COc3ccc(C)cc3[N+](=O)[O-])c2)cc1`, for which the Tm shift relative to glycine control is 7.36%.

With `O=C(NCC1(N2CCCCC2)CCCCC1)c1cccc(S(=O)(=O)Nc2ccccc2Cl)c1`, the Tm shift relative to glycine control is -0.85%.
